Data from PubChem BioAssay.
Calls of active or inactive are those of the source.

Tests used:
[1] = small molecules captured by biotinylated probe aFSTL3 – biochemical, small-molecule microarray, fluorescence 635/667, stem cell growth factor project, primary screen (AID 1064); settings: higher = more signal;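 note: measures binding of the biotinylated anti-FSTL3 antibody to printed compounds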
[2] = binders from COS7 lysate, DM2A8 probe, primary screen, torsin A project, cell lysate, small-molecule microarray, fluorescence 635/667 (AID 1065); settings: higher = more signal, COS7 lysate expressing mutant human TOR1A
[3] = small molecules captured by biotinylated probe aFGF2 – biochemical, small-molecule microarray, fluorescence 635/667, stem cell growth factor project, primary screen (AID 1067); settings: higher = more signal;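 note: measures binding of biotinylated aFGF2 protein to printed compounds on slides; z-score merges feature fluorescence and signal-to-noise across triplicate slides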
[4] = small molecules captured by biotinylated probe aFGF10 – biochemical, small-molecule microarray, fluorescence 635/667, stem cell growth factor project, primary screen (AID 1071); settings: higher = more signal;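 note: score merges 667 nm spot intensity and signal to noise from triplicate slides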
[5] = biological target: Neurogenic locus notch homolog protein 2 (Homo sapiens) (UniProt Q04721); assay: small molecules binding Notch2 protein – biochemical, small-molecule microarray, 635 nm fluorescence, stem cell growth factors, primary screen (AID 1073); settings: higher = more signal
[6] = biological target: Pro-neuregulin-1, membrane-bound isoform (Homo sapiens) (UniProt Q02297); assay: small molecules binding neuregulin-1 protein – biochemical, small-molecule microarray, fluorescence 635/667, psychiatric disease protein project, primary screen (AID 1075); settings: NRG1 binding, 635 nm fluorescence, higher = more signal;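 note: score combines 667 nm spot fluorescence with signal to noise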
[7] = test system: Neuregulin-1 EGF-like domain; assay: small molecules binding NRG1 EGF domain – biochemical, small-molecule microarray, 635 nm fluorescence, primary screen (AID 1081); settings: higher = more signal;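 note: binding of the protein to compounds printed on small-molecule microarray slides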
[8] = FRG1 expression reporter modulators in myotubes – cell-based, C2C12 myotubes, firefly/Renilla luciferase, luminescence, FRG1 inhibition for FSHD, primary screen (AID 1084); settings: FRG1 promoter luciferase, higher = more signal, called active from +8 up or from −8 down
[9] = small molecules captured by biotinylated probe aFST – biochemical, small-molecule microarray, fluorescence 635/667, stem cell growth factor project, primary screen (AID 1086); settings: higher = more signal;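 note: score merges 667 nm fluorescence with signal-to-noise of each printed compound spot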
[10] = binders of probe aHhip on microarray, primary screen, stem cell growth factor project, biochemical, small-molecule microarray, fluorescence 635/667 (AID 1087); settings: higher = more signal;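 note: score merges spot fluorescence at 667nm with spot signal to noise ratio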
[11] = test system: PRMT1 (protein arginine N-methyltransferase 1); assay: small molecules binding arginine methyltransferase PRMT1 – biochemical, small-molecule microarray, 635 nm fluorescence, primary screen (AID 1088); settings: higher = more signal;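 note: binding of Prmt1 protein to compounds spotted on small-molecule microarray slides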
[12] = growth effects on S. cerevisiae YJM789 – YJM789 clinical isolate, OD600, 24 h, basal, primary screen (AID 1089); settings: higher = more signal, called active from +8 up or from −8 down;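 note: growth of clinical yeast isolate S. cerevisiae YJM 789 seeded 1000 cells per well; test concentration not given here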
[13] = S. pombe growth modifiers, basal conditions – strain 972, OD600, 24 h, no modulator, primary screen (AID 1090);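 note: basal condition with compound alone and no growth modifier present; test concentration not given here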; settings: S. pombe 972 growth, higher = more signal, called active from +8 up or from −8 down
[14] = budding yeast growth modifiers under rapamycin – strain BY4716, OD600, 96 h, primary screen (AID 1091); note: test concentration not given here; settings: S. cerevisiae BY4716 + rapamycin, higher = more signal, called active from +8 up or from −8 down
[15] = biological target: Torsin-1A-interacting protein 2 (Homo sapiens) (UniProt Q8NFQ8); assay: small molecules binding lysate-expressed LULL1 – cell lysate, human LULL1 lysate, 635/667 nm fluorescence, primary screen (AID 1092); settings: small-molecule microarray, hLULL1 lysate binding, 635 nm fluorescence; higher = more signal;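 note: probe is lysate of COS7 cells overexpressing human LULL1; score merges per-feature 667 nm fluorescence with signal-to-noise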
[16] = optical density change of DRC41 E. coli – strain DRC41, OD650, 24 h, E. coli filamentation project, primary screen (AID 1093);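 note: MC1000 strain lacking acrAB efflux and sulA so SOS filamentation is blocked; test concentration not given here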; settings: E. coli DRC41 growth, higher = more signal, called active from +8 up or from −8 down
[17] = probe aLefty2 binding to arrayed compounds – biochemical, biotinylated probe, 635/667 nm fluorescence, primary screen (AID 1094); settings: small-molecule microarray, higher = more signal;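 note: score merges spot fluorescence near 667 nm with spot signal-to-noise ratio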
[18] = test system: Noggin (protein binding on small-molecule microarray); assay: small molecules binding Noggin protein – biochemical, 635/667 nm fluorescence, primary screen (AID 1095); settings: 635 nm fluorescence, higher = more signal;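 note: score merges 667 nm feature fluorescence with signal to noise over triplicate slides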
[19] = biological target: Neurogenic locus notch homolog protein 3 (Homo sapiens) (UniProt Q9UM47); assay: small molecules binding NOTCH3 protein – biochemical, 635/667 nm fluorescence, primary screen (AID 1096); settings: small-molecule microarray, 635 nm fluorescence, higher = more signal
[20] = probe aEGFR binding to arrayed compounds – biochemical, biotinylated probe, 635/667 nm fluorescence, primary screen (AID 1097); settings: small-molecule microarray, higher = more signal;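 note: probe is a biotinylated anti-EGFR antibody binding compounds printed on slides; score combines fluorescence near 667 nm and signal to noise of each spot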

Sequence of Neurogenic locus notch homolog protein 2 (Homo sapiens) (Q04721 whole entry, looked up, canonical isoform): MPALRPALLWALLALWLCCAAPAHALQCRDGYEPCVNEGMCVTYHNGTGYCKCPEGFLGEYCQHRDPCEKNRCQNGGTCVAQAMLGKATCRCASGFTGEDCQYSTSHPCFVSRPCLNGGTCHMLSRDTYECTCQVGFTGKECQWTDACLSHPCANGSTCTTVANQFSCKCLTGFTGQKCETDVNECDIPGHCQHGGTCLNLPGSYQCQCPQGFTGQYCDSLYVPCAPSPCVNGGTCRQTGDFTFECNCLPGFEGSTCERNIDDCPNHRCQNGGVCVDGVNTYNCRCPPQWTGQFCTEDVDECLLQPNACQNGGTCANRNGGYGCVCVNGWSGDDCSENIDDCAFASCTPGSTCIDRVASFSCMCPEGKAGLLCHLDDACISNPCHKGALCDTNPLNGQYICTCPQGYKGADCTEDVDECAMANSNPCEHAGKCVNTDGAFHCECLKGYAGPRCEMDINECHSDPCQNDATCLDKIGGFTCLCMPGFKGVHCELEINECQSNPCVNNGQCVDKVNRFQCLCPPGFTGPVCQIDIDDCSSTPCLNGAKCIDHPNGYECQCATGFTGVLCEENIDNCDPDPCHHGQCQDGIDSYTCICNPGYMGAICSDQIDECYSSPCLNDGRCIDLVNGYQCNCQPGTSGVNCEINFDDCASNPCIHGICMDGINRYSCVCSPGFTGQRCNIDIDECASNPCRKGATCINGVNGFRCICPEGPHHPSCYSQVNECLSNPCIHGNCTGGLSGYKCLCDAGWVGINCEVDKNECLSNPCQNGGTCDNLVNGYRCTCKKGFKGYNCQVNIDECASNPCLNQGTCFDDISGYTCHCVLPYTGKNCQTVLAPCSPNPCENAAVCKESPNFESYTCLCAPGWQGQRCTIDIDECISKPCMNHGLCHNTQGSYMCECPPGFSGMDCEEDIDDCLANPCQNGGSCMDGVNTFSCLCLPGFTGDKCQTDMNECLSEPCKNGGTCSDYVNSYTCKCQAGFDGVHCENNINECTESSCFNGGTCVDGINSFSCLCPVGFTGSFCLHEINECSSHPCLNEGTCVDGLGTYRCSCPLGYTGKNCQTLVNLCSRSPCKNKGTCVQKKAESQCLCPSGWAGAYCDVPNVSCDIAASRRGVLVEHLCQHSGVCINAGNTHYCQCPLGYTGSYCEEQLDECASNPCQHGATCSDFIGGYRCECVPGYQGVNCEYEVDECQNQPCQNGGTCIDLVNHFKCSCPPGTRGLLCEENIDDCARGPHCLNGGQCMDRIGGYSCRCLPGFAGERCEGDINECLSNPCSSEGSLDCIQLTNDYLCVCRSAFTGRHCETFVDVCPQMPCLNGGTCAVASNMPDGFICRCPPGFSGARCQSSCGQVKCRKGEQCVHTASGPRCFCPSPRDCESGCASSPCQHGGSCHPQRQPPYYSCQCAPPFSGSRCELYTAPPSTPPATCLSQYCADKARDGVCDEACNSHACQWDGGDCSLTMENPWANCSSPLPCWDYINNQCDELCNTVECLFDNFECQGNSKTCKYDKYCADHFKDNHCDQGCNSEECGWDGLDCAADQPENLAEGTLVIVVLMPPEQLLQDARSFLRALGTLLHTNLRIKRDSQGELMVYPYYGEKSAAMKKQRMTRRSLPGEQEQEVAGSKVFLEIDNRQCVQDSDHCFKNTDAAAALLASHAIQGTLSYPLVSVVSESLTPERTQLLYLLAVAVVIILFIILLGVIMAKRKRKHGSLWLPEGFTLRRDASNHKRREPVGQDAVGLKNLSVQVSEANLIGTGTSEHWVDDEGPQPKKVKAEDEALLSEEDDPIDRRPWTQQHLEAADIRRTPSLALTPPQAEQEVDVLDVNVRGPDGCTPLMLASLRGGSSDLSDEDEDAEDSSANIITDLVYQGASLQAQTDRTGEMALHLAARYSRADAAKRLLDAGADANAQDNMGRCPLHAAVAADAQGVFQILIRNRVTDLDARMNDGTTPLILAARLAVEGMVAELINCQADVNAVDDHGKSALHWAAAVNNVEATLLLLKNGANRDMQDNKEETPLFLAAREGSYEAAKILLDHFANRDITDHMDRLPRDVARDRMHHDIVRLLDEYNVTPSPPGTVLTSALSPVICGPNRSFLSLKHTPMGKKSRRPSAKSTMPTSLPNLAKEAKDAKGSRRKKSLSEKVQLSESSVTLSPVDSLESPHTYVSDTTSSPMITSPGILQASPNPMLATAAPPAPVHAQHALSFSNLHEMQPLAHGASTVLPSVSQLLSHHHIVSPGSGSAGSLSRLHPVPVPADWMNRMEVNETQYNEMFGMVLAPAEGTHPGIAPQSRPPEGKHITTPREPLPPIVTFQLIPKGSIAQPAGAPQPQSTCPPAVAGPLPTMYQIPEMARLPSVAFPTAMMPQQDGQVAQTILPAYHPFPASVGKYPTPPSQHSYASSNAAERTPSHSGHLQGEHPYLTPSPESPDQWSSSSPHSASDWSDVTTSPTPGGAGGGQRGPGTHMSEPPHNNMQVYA
Sequence of Neurogenic locus notch homolog protein 3 (Homo sapiens) (Q9UM47 whole entry, looked up): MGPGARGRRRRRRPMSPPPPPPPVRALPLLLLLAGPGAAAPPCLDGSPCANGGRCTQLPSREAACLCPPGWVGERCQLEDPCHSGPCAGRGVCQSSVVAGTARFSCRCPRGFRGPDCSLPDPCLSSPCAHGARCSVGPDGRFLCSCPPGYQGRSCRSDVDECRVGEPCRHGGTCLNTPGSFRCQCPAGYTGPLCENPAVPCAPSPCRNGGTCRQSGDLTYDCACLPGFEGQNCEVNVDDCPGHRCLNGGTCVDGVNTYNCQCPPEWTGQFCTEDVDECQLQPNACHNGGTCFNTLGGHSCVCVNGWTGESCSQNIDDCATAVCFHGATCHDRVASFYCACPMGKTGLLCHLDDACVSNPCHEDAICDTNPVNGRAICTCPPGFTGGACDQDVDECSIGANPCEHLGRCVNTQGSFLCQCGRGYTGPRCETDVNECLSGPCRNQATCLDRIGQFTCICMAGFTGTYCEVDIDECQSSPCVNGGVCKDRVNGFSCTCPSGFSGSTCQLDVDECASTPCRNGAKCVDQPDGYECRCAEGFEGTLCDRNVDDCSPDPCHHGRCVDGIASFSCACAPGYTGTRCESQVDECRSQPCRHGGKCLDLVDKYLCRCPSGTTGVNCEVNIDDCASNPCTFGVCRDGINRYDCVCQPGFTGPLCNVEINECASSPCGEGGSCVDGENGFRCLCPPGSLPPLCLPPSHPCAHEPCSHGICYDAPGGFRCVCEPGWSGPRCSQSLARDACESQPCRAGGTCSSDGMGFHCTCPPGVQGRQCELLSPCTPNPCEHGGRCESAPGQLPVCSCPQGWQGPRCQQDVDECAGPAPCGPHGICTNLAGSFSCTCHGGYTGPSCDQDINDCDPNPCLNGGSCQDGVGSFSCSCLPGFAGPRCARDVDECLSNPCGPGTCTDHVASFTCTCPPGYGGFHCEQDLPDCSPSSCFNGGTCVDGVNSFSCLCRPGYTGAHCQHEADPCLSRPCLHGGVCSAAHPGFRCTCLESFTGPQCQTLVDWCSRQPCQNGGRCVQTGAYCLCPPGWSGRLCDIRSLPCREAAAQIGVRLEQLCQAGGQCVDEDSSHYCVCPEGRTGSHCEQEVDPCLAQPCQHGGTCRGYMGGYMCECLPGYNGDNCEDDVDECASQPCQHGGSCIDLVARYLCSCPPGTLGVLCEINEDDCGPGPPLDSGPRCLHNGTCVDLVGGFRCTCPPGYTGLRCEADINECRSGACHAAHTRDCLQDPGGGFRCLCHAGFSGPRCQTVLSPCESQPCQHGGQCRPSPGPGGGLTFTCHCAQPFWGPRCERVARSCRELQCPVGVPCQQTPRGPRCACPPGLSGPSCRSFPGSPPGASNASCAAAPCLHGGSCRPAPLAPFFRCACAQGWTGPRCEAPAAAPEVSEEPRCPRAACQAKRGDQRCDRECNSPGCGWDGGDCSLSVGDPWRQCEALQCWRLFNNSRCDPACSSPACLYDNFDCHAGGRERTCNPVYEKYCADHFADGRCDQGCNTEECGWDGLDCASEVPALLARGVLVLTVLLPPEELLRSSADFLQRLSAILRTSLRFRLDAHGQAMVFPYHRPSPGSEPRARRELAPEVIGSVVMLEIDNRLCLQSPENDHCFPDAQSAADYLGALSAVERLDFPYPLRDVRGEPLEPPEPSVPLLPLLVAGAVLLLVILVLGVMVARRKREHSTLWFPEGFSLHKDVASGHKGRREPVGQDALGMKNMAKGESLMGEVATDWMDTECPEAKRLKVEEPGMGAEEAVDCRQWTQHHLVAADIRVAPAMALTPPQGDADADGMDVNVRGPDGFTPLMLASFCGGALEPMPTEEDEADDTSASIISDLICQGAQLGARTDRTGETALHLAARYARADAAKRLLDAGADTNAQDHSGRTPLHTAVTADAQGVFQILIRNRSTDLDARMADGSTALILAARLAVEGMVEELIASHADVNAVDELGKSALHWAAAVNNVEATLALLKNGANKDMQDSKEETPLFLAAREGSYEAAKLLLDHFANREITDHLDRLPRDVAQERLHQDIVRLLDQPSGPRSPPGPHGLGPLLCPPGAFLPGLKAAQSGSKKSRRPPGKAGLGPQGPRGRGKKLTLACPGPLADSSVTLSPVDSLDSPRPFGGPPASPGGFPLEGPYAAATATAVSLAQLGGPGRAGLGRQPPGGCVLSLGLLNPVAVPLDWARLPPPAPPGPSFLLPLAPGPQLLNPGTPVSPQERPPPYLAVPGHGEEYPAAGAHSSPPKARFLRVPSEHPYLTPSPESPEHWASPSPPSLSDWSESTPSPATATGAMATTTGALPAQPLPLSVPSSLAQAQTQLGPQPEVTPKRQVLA

SMILES	composite z-score [1]	composite z-score [2]	composite z-score [3]	composite z-score [4]	composite z-score [5]	composite z-score [6]	composite z-score [7]	z-score [8]	composite z-score [9]	composite z-score [10]	composite z-score [11]	z-score [12]	z-score [13]	z-score [14]	composite z-score [15]	z-score [16]	composite z-score [17]	composite z-score [18]	composite z-score [19]	composite z-score [20]
COC(=O)[C@@]1(Cc2ccc(F)cc2)[C@H]2c3cc(C(=O)N4CCCC4)n(CCF)c3C[C@H]2CN1C(=O)c1ccccc1	0.999	1.52	0.856	1.1	1.55	1.65	1.29	-0.533 (inactive)	2.81	2.09	-0.195	-0.496 (inactive)	-0.202 (inactive)	-0.0254 (inactive)	3.13	0.164 (inactive)	1.49	-0.258	1.13	0.879
COc1ccc(C#Cc2ccc3c(c2)[C@]2(C(=O)N3)[C@H](C(=O)N3CCc4cc(OC)c(OC)cc4C3)[C@H]3C(=O)O[C@H](c4ccccc4)[C@H](c4ccccc4)N3[C@@H]2c2ccc(O)cc2)cc1	-0.439	0.606	-0.0583	0.282	0.781	1.27	1.19	1.57 (inactive)	0.295	-0.12	1.57	1.36 (inactive)	1.14 (inactive)	1.91 (inactive)	2.28	-0.384 (inactive)	-0.143	0.875	1.01	-0.0142
O=C(CCCCCCC(=O)Nc1ccccc1)N/N=C/c1ccccc1	-0.199	0.0786	-0.141	0.0493	-0.252	-0.384	-0.147	0.0691 (inactive)	-0.0659	0.0373	-0.998	0.507 (inactive)	0.0263 (inactive)	1.06 (inactive)	-0.743	0.195 (inactive)	-0.105	-0.361	-0.783	-0.117
COC(=O)c1c(CC[C@@H](CO)NC(=O)N[C@H](Cn2cc(-c3ccccc3C)nn2)C(C)C)oc(C(C)=O)c1C(=O)OC	-0.157	-1.08	-0.129	0.415	-1.18	0.638	0.309	0.87 (inactive)	-0.205	0.145	-0.469	-0.147 (inactive)	-0.644 (inactive)	0.467 (inactive)	-0.351	0.537 (inactive)	-0.29	-0.0001	-0.465	-0.218
COC(=O)[C@@]1(Cc2ccc(F)cc2)[C@H]2c3cc(C(=O)N4CCCC4)n(CCc4c[nH]c5ccc(OC)cc45)c3C[C@H]2CN1C(=O)c1ccccc1	1.66	-0.619	0.803	1.3	1.58	1.46	1.19	1.61 (inactive)	2.02	0.413	-0.508	-0.0567 (inactive)	-0.156 (inactive)	2.07 (inactive)	3.37	-0.803 (inactive)	0.957	1.26	1.11	0.44
O=C1O[C@@H](c2ccccc2)[C@@H](c2ccccc2)N2[C@@H](c3ccccc3OCCO)[C@]3(C(=O)Nc4ccccc43)[C@@H](C(=O)NC[C@H](O)c3ccccc3)[C@H]12	0.421	0.98	-0.0937	0.0718	-0.843	0.551	1.2	-2.8 (inactive)	-0.127	-0.226	1.4	2.62 (inactive)	1.68 (inactive)	5.71 (inactive)	2.69	-0.467 (inactive)	-0.139	-0.84	-0.359	-0.207
CCC[C@@H]1C[C@@]1(CCC)[C@@H](NP(=O)(c1ccccc1)c1ccccc1)c1ccc(Cl)cc1	0.337	-0.23	0.0368	-0.387	-0.615	-0.23	-0.414	1.8 (inactive)	-0.223	0.982	-0.189	1.2 (inactive)	0.095 (inactive)	0.956 (inactive)	0.334	-1.79 (inactive)	-0.0703	0.112	-0.151	-0.233
COCCOC(=O)N1C(=O)[C@@]2(c3cc(C#Cc4ccc(OC)cc4)ccc31)[C@H](C(=O)N1CCN(c3ncccn3)CC1)[C@H]1C(=O)O[C@H](c3ccccc3)[C@H](c3ccccc3)N1[C@@H]2c1ccccc1OCCO	-0.0234	0.0841	-0.124	0.475	0.711	0.0925	1.02	-0.425 (inactive)	0.0402	-0.0994	1.45	3.33 (inactive)	2.27 (inactive)	7.9 (inactive)	2.17	-0.332 (inactive)	-0.0917	0.735	0.605	-0.0382
[N-]=[N+]=NCc1ccccc1C[C@]1(C(=O)NCC(O)CO)N=C(c2ccc(OCCCO)cc2)O[C@H]1c1ccccc1CN=[N+]=[N-] (stereo not given in full)	0.0591	0.696	0.139	1.14	0.566	1.34	1.16	-0.799 (inactive)	0.723	-0.0618	1.56	-0.331 (inactive)	0.735 (inactive)	1.48 (inactive)	3.6	-0.172 (inactive)	0.054	-0.0965	0.624	0.306
CC=CC(O)C1C=CC2C(=O)N(c3ccccc3)C(=O)C2N1Nc1ccc([N+](=O)[O-])cc1 (stereo not given)	-0.241	0.0149	-0.0534	0.407	0.998	1.69	0.981	0.515 (inactive)	0.126	-0.0003	0.725	-0.0987 (inactive)	1.17 (inactive)	1.44 (inactive)	2.65	-0.699 (inactive)	-0.0931	0.257	0.512	0.0007
